A selection: hits, their analogues and other compounds. The true share with any hit is near 2.1%.
PAX8 reporter: inhibitors of PAX8 transcriptional activity in RMG-I cells | RMG-I TPO-luciferase reporter, SteadyGlo, 24 h | inhibition, % at 12.6 µM | 1.2% of 360,000 active | AID 652154;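 active = mean replicate inhibition at least 60% with every replicate also reaching 60%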;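 note: luciferase light reporting Pax8 driven TPO promoter activity; plate controls were median of neutral control wells for no effect and mitoxantrone controls for full effect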
Shn3 inh set2: reduces Shn3 3'UTR luciferase signal in osteoblasts; Clone20 osteoblast Shn3 3'UTR firefly luciferase, 24 h; inhibition, % at 12.5 µM; 0.52% of 360,000 active;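 active = mean inhibition of at least 75% with every replicate also reaching 75%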;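 note: 0% = median of neutral control wells and 100% = pilot-screen positive control compound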
MITF TRPM1 inh: MITF TRPM1 promoter inhibition in SK-MEL-5 cells; SK-MEL-5 TRPM1 promoter luciferase, 24 h; inhibition, % at 12.5 µM; 0.83% of 330,000 active;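 active = mean inhibition across replicates of 60% or more, whatever share of single replicates reaches that level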
EBV LMP1 NFkB: inhibitors of Epstein-Barr LMP1-induced NF-kappaB reporter | LMP1-induced NF-kappaB luciferase reporter cells, luminescence | inhibition, % at 12.5 µM | 0.69% of 350,000 active; in the data active = inhibition above about 41%;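 note: 0% = neutral control wells and 100% = reference inhibitor control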
aSyn 5UTR inh: MLPCN primary screen, SNCA 5' untranslated region; alpha-synuclein 5'UTR reporter, inhibitor activity; inhibition, % (tested at 7.5 µM); 0.82% of 300,000 active; AID 1813; in the data active = inhibition above about 60%;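 note: H4 neuroglioblastoma cells stably carrying SNCA 5'UTR luciferase fusion; 0% = DMSO wells and 100% = positive control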
* hit, by the source's call; ? = inconclusive; nt = not tested or not shown; ! = not confirmed by another sample.

SMILES	PAX8 reporter	Shn3 inh set2	MITF TRPM1 inh	EBV LMP1 NFkB	aSyn 5UTR inh
COC(=O)CCCNC(=O)CCc1nnc(-c2ccc(-c3ccccc3)cc2)o1	-48	22	17	8	77*
Cc1noc(C)c1S(=O)(=O)N(C)C[C@@H]1OCCCC[C@H](C)Oc2ccc(NC(=O)c3ccccc3)cc2C(=O)N([C@H](C)CO)C[C@@H]1C	5	nt	nt	nt	nt
COC(=O)c1c(NC(=S)NN2CCOCC2)sc2c1CCCC2	-10	6	3	-8	10
C[C@H](CO)N1C[C@H](C)[C@H](CN(C)C)Oc2ccc(NC(=O)Cn3cnnn3)cc2C1=O	3	nt	nt	nt	nt
Cc1cc2c(c(C)c1CCO[C@@H]1O[C@H](CO)[C@@H](O)[C@H](O)[C@H]1O)C(=O)[C@@H](C)[C@@H]2O	86*	-26	-16	-4	nt
O=C1N(Cc2cccnc2)C[C@@H]2C[C@@H](c3cccc(OCc4ccccc4)c3)N3CCC[C@@]123	3	13	5	-1	-7
CCOc1ccc2c(c1)OC(c1ccc(OC)cc1)(C(F)(F)F)NC2=O (configuration not stated)	30	-7	2	1	96*
CC(C)CC(=O)Nc1nnc(SCC(=O)Nc2ccc3c(c2)OCO3)s1	-7	12	-7	-1	17
CC(C)n1cnc2c(Nc3ccc(F)c(Cl)c3)nc(NCCO)nc21	20	-12	9	0	3
O=C(CNC(=O)c1ccccc1)NCC(=O)OCc1ccccc1Cl	0	1	-14	-3	-26
COc1nc(=O)n(C2OC(CO)C(O)C2O)cc1C (configuration not stated)	-4	?	-12	-4	nt
Cc1ccc(S(=O)(=O)N(C)C[C@H]2OCCCC[C@H](C)Oc3ccc(NS(=O)(=O)c4cccs4)cc3C(=O)N([C@H](C)CO)C[C@@H]2C)cc1	72*	nt	nt	nt	nt
C[C@@H]1CCCCO[C@@H](CN(C)Cc2ccccc2)[C@@H](C)CN([C@@H](C)CO)C(=O)c2cc(NS(=O)(=O)c3ccc(Cl)cc3)ccc2O1	76*	nt	nt	nt	nt
COc1ccc(-n2ncc(Cl)c(Cl)c2=O)cc1	105*	98*	nt	nt	-155
Cn1c(/C=C/c2ccc(Cl)cc2Cl)c([N+](=O)[O-])c(=O)n(C)c1=O	45	?	nt	-30	-204
COc1ccc(NC(=O)Nc2ccc3c(c2)C(=O)N([C@H](C)CO)C[C@@H](C)[C@@H](CN(C)Cc2ccc(C(F)(F)F)cc2)OCCCC[C@H](C)O3)cc1	73*	nt	nt	nt	nt
C[C@@H]1CCCCO[C@H](CN(C)Cc2ccncc2)[C@H](C)CN([C@@H](C)CO)C(=O)c2cc(NC(=O)c3ccccc3)ccc2O1	70*	nt	nt	nt	nt
CCCc1ccc(S(=O)(=O)NCC2CCCN2CC)cc1 (configuration not stated)	4	27	7	9	8
Cc1ccnc(NC(=O)c2ccc(C(=O)c3ccccc3)cc2)c1	3	-14	8	50*	31
CCOCCOC(=O)C1=C(C)N(C)C(=O)NC1c1cc(Cl)c(O)c(OC)c1 (configuration not stated)	12	-12	5	3	5
CCN(CC)c1ccc2nc3c4ccccc4c(=O)cc-3oc2c1	-133	nt	nt	nt	46
C#CCN(C[C@@H]1[C@@H](OC(=O)NCc2ccccc2F)[C@@H](OC(=O)NCc2ccccc2F)Cn2c(=O)n(CCCCCC)c(=O)n21)S(=O)(=O)c1ccc(C)cc1	19	19	nt	-29	nt
O=C(Cn1ncc(Cl)c(Cl)c1=O)NC1CCCCC1	54	64	96*	-50	nt
Cc1cc(C(=O)Nc2ccc3c(c2)C(=O)N(C)[C@@H]2CC[C@H](CC(=O)NCc4ccc(-c5ccccc5)cc4)O[C@H]2CO3)no1	80*	nt	nt	nt	nt
CN(Cc1cnc2nc(N)nc(N)c2n1)c1ccc(C(=O)N[C@@H](CCC(=O)O)C(=O)O)cc1	48	63	35	?	78*
SMILES	PAX8 reporter	Shn3 inh set2	MITF TRPM1 inh	EBV LMP1 NFkB	aSyn 5UTR inh
O=C(CSc1ccc(Cl)cc1)Nc1ccc(C2SCCS2)cc1	-3	4	-12	1	-26
Cc1cc(C)n(-c2ccc3nnc(C)n3n2)n1	17	6	-6	-6	3
O=c1c(Br)ccc(Br)cc1Br	118*	97*	102*	-2	nt
CCCCCCCCCn1c2c(c(=N)c3c1CCC3)CCCC2	nt	92*	92*	29	90*
CN(CC(=O)NCc1ccc2c(c1)OCO2)S(=O)(=O)c1ccc(Br)s1	nt	94*	3	-7	4
O=Cc1cc(CCC(=O)O)ccc1O	-4	2	-6	53*	-1
CC(C)CC#Cc1ccc2c(c1)O[C@@H](CN(C)Cc1ccncc1)[C@H](C)CN([C@H](C)CO)S2(=O)=O	92*	nt	nt	nt	nt
Cc1ccc(Cn2ccsc2=NC(=O)COC(=O)c2ccc(NC(=O)CC#N)cc2)cc1	-5	44	11	13	2
COc1cnc(-c2ccccn2)nc1N(C)c1ccccc1	-3	89*	18	12	89*
O=C(C(=O)N1CCC(CNS(=O)(=O)c2ccccc2OC(F)(F)F)CC1)c1cc2ccccc2o1	38	nt	nt	nt	nt
N=c1c2c(-c3ccccc3)c(-c3ccccc3)n(Cc3ccco3)c2ncn1CCCn1ccnc1	30	11	88*	-51	-16
Nc1ccc2nc(CCc3ccccc3)[nH]c2c1	7	-71	-10	59*	-68
O=C(c1ccc(F)cc1)N1CC(=O)N2[C@H](CO)[C@@H](c3ccc(/C=C/c4ccccc4)cc3)[C@@H]2C1	69*	nt	nt	nt	nt
O=C1c2ccccc2C(=O)c2c1ncn2-c1ccccc1	-3	16	61*	8	70*
COc1cc2c(cc1OC)C(C)N(C(=O)c1ccc(C)o1)CC2 (configuration not stated)	8	-31	16	3	7
CCc1ccc2oc(C(=O)NCc3ccc(S(N)(=O)=O)cc3)c(C)c2c1	-33	-24	-15	-21	-30
O=C(CN1CCCCCC1)Nc1cccc(NC(=O)CN2CCCCCC2)c1	30	11	0	5	-20
O=C(NC1CC1)c1cc(-c2ccc(Br)cc2)nc2ccccc12	-2	4	-4	42*	nt
c1ccc(COc2ccc(OCCN3CCCC3)cc2)cc1	nt	-9	-57	-5	-41
CSc1cccc(NC(=O)C(=O)NCc2ccccc2)c1	-11	-12	-11	0	-14
COc1ccc(C(=O)O/N=C(\N)c2ccccn2)cc1	121*	62	81*	81*	?
CCOC(=O)Nc1ccc2c(c1)N(C(=O)CCN(CC)CC)c1ccccc1CC2	40	-18	-13	-24	6
O=C1C(Cl)=C(NCCN2CCCCC2)C(=O)c2ccccc21	nt	95*	99*	13	?
C[C@@H]1CCCCO[C@@H](CN(C)C(=O)C2CCCCC2)[C@H](C)CN([C@H](C)CO)C(=O)c2cc(NC(=O)Nc3ccc(F)cc3)ccc2O1	86*	nt	nt	nt	nt
CCCCCCCCN1C(=O)[C@@H](CC(=O)N2CCN(C(=O)c3ccco3)CC2)C[C@@]2(C(=O)OC)C1=C[C@H](C1CCCC1)O[C@@H]2C	73*	nt	nt	nt	nt
CC(C)(C)C(=O)Cn1ncc(N2CCCC2)c(Br)c1=O	nt	-41	-41	-13	-72
N/C(=N\OC(=O)c1ccc([N+](=O)[O-])cc1)c1cccnc1	-3	-91	-58	-8	-92
Cc1ccc(/C=N/NC(=O)c2ccccc2OCc2ccc(F)cc2)o1	18	-5	7	4	-15

Screening results (PubChem)
